Several values for one entry are separate records, joined by “and”; a condition that tells them apart may be missing. Equal entries are not always repeated. Activity calls are given as the source filed them. Rule as the data show it: active = remaining activity below about 50%; inactive = the rest.

The target in this experiment is Phospholipase D1 (Homo sapiens) (UniProt Q13393). The experiment in a line: PLD1 inhibitors in cells, Calu-1 cells, single concentration (AID 602144).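 Also: tested at 200 nM.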 The note with it: cellular PLD1 activity, hits give low values.
Sequence of Phospholipase D1 (Homo sapiens) (Q13393 whole entry, looked up): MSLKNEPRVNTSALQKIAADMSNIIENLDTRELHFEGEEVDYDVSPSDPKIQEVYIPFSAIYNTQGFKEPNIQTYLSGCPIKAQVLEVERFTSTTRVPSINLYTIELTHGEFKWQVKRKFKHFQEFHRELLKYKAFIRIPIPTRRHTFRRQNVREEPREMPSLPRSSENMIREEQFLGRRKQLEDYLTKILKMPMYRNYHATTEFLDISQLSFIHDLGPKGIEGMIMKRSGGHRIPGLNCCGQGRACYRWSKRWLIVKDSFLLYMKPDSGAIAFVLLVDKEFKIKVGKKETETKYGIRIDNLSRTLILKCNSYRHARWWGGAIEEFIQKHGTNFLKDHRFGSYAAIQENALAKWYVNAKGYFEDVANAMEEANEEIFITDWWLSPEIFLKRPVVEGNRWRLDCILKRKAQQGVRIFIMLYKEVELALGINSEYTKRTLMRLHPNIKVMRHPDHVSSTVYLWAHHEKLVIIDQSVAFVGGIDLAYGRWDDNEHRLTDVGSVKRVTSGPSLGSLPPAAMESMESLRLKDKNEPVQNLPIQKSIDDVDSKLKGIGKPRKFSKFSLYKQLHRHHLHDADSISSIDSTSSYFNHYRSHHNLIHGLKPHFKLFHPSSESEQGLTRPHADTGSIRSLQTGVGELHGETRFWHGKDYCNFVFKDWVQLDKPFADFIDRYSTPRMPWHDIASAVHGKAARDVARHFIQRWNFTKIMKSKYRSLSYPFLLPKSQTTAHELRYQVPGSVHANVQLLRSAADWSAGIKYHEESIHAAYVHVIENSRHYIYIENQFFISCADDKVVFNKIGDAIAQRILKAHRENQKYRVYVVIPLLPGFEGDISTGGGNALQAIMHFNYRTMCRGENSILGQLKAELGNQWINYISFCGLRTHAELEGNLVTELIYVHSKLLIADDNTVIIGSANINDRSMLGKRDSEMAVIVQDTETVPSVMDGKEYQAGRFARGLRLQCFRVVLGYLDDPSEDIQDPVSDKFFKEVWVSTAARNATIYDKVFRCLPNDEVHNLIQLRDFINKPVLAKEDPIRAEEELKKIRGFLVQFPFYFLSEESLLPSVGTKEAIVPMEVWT
Sequence of Phospholipase D1 (Homo sapiens) (Q13393 whole entry, looked up): as above
For `O=C(c1cnc2ccccc2c1)N1CCC[C@@H]1CN1CCC2(CC1)C(=O)NCN2c1ccccc1`, the remaining activity is 107% (inactive).
As for `O=C(NCCCN1CCC2(CC1)C(=O)NCN2c1ccccc1)c1cnc2ccccc2c1`, the figure is 99% (inactive); as for `O=C(NCCN1CCC2(CC1)C(=O)NCN2c1cccc(F)c1)c1cnc2ccccc2c1`, 79% (inactive); as for `O=C(NCCN1CCC2(CC1)C(=O)NCN2c1ccccc1)c1ccc(-c2ccccc2)o1`, 132% (inactive).
As for `O=C(NCCN1CCC2(CC1)C(=O)NCN2c1cccc(F)c1)c1ccc(Cl)cc1Cl`, the figure is 110% (inactive).
The same measure for `O=C(NCCN1CCC2(CC1)C(=O)Oc1ccccc12)c1cnc2ccccc2c1`: 105% (inactive); for `COc1cc(C(=O)NCCN2CCC3(CC2)C(=O)NCN3c2ccccc2)ccc1N`: 103% (inactive); for `C[C@@H](CN1CCC2(CC1)C(=O)NCN2c1ccc(F)c(F)c1)NC(=O)c1cc2cc(F)ccc2[nH]1`: 0% (active).
As for `O=C(NCCN1CCC2(CC1)C(=O)NCN2c1ccccc1)c1cc(Br)c(Br)o1`, the remaining activity is 66.9% (inactive).
`O=C(NCCN1CCC2(CC1)C(=O)NCN2c1ccccc1)c1cc2cccnc2s1`: the remaining activity was 51.1% (inactive).
The same measure for `O=C(CN1CCC2(CC1)C(=O)NCN2c1ccccc1)c1ccccc1`: 102% (inactive).
As for `COc1ccc(CC(=O)NCCN2CCC3(CC2)C(=O)NCN3c2cccc(F)c2)cc1OC`, the figure is 108% (inactive) and 107% (inactive).
Take `O=C(NCCN1CCC2(CC1)C(=O)NCN2c1ccccc1)c1ccncn1`: the remaining activity was 124% (inactive).
For the molecule `O=C(CCN1CCC2(CC1)C(=O)NCN2c1ccccc1)Nc1ccc(F)c(F)c1`, the remaining activity was 125% (inactive).
As for `C[C@@H](CN1CCC2(CC1)C(=O)NCN2c1ccccc1)NC(=O)c1ccc2ccccc2c1`, the figure is 4.56% (active); as for `Cc1ccccc1C(=O)NCCN1CCC2(CC1)C(=O)NCN2c1cccc(F)c1`, 97.2% (inactive).
As for `O=C(c1cnc2ccccc2c1)N1CC(N2CCC(n3c(=O)[nH]c4ccccc43)CC2)C1`, the figure is 119% (inactive); as for `O=C(Cc1cccs1)NCCN1CCC2(CC1)C(=O)NCN2c1cccc(F)c1`, 89.8% (inactive).
The same measure for `O=C(C#Cc1ccccc1)NCCN1CCC2(CC1)C(=O)NCN2c1ccccc1`: 87.1% (inactive).
With `CCC(=O)N[C@@H](C)CN1CCC2(CC1)C(=O)NCN2c1ccccc1`, the remaining activity was 93.3% (inactive).
`Nc1ccc(C(=O)NCCN2CCC3(CC2)C(=O)NCN3c2ccccc2)cc1OC(F)(F)F`: the remaining activity was 91.5% (inactive).
As for `NC1(CN2CCC3(CC2)C(=O)NCN3c2ccccc2)CCCC1` (tested in a mixture with another compound), the figure is 85.3% (inactive).
As for `O=C(COCc1ccccc1)NCCN1CCC2(CC1)C(=O)NCN2c1cccc(F)c1`, the figure is 108% (inactive); as for `C[C@H](CN1CCC2(CC1)C(=O)NCN2c1ccccc1)NC(=O)c1cc2cc(F)ccc2[nH]1`, 2.46% (active); as for `O=C(NCCN1CCC2(CC1)C(=O)NCN2c1ccc(Cl)cc1)c1ccc(Cl)cc1`, 103% (inactive).
The same measure for `O=C(c1ccc(F)c(F)c1)N1CCCC1CN1CCC(n2c(=O)[nH]c3ccccc32)CC1` (stereo unspecified): 85.3% (inactive) and 91.1% (inactive); for `O=C(c1ccc(F)c(F)c1)N(CCN1CCC2(CC1)C(=O)NCN2c1cccc(F)c1)C(=O)c1ccc(F)c(F)c1`: 101% (inactive); for `O=C(NCCN1CCC2(CC1)C(=O)NCN2c1cccc(F)c1)c1ccc2c(c1)C(=O)OC2=O`: 102% (inactive).
On to `O=C(NCCN1CCC2(CC1)C(=O)NCN2c1ccccc1)c1ncc(F)cc1F`, for which the remaining activity is 125% (inactive).
`O=C(c1ccc2ccccc2c1)N1CC(N2CCC(n3c(=O)[nH]c4ccccc43)CC2)C1`: the remaining activity was 108% (inactive).
As for `O=C(NCCN1CCC2(CC1)C(=O)NCN2c1ccc(Cl)cc1)c1cc2cc(F)ccc2[nH]1`, the remaining activity is 79.4% (inactive).
As for `O=C(NCCN1CCC2(CC1)C(=O)NCN2c1cccc(F)c1)c1ccc(OC(F)(F)F)cc1`, the remaining activity was 96.9% (inactive).
For `O=C(NCCN1CCC2(CC1)C(=O)NCN2c1ccc(F)c(F)c1)c1ccc(Cl)cc1`, the remaining activity was 94.9% (inactive).
The same measure for `CC(C)(C)C(=O)NCCN1CCC2(CC1)C(=O)NCN2c1cccc(F)c1`: 71.8% (inactive).
On to `O=C(NCCCCCCN1CCC2(CC1)C(=O)NCN2c1ccccc1)c1ccc2ccccc2c1`, for which the remaining activity is 131% (inactive).
As for `Cc1ccc(C(=O)NCCN2CCC3(CC2)C(=O)NCN3c2ccccc2)c(O)c1`, the figure is 89.1% (inactive).

The term remaining activity denotes the signal under treatment as a percentage of the control signal.

Values taken from PubChem BioAssay AID602144 (Vanderbilt Specialized Chemistry Center, 2011).
